Measured values from PubChem BioAssay.
The source made the active and inactive calls. Unless noted, the rule behind the calls is not given here.

Key:
[1] = HepG2 liver cancer cell viability effects, profiling panel, resazurin fluorescence, 24 h, PK04 Diversity Set (AID 1172); conditions: higher = more signal
[2] = basal S. cerevisiae growth modulation, no modifier, primary screen, OD600, strain BY4716, 24 h, basal condition (AID 1173); conditions: OD600, 24 h, higher = more signal, called active from +8 up or from −8 down
[3] = MM1S myeloma cell viability, profiling panel, resazurin fluorescence, basal, 24 h, PK04 Diversity Set (AID 1174); conditions: higher = more signal, called active from +8 up or from −8 down;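 note: MM1S multiple myeloma cell line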
[4] = target: Dihydroorotate dehydrogenase (quinone), mitochondrial (Plasmodium falciparum (isolate 3D7)) (UniProt Q08210); assay: PfDHODH enzyme inhibitors, primary screen, biochemical, C-terminal His tag, absorbance 600 nm (AID 1175); conditions: DCIP absorbance 600 nm, higher = more signal, called active from +8 up or from −8 down;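 note: recombinant parasite enzyme with a five histidine tag at its C terminus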
[5] = P. aeruginosa biofilm formation inhibitors, primary screen, strain PAO1, LB-PBS medium, absorbance 600 nm (AID 1176); conditions: P. aeruginosa PAO1 growth/biofilm, A600, 12 h; higher = more signal
[6] = S. cerevisiae RM11-1a growth modifiers, primary screen, strain RM11-1a, OD600, basal, 24 h (AID 1177); conditions: OD600, 24 h, higher = more signal, called active from +8 up or from −8 down;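 note: cultures grown under basal conditions with no added stressor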
[7] = E. coli acrAB mutant growth effects, primary screen, E. coli filamentation inducers, strain DRC39, OD650, 24 h (AID 1178); conditions: higher = more signal, called active from +8 up or from −8 down;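 note: growth measured as culture turbidity by optical density at 650 nm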
[8] = E. coli acrAB mutant growth effects, primary screen, E. coli filamentation inducers, strain DRC39, OD650, 48 h (AID 1179);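 note: screen aims at cell division blockers that make cells filament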; conditions: E. coli DRC39 delta-acrAB growth, higher = more signal, called active from +8 up or from −8 down
[9] = RPMI8226 myeloma cell viability, profiling panel, resazurin fluorescence, basal, 24 h, PK04 Diversity Set (AID 1180); conditions: higher = more signal;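 note: RPMI8826 multiple myeloma cell line at 5000 cells per well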
[10] = target: E3 ubiquitin-protein ligase XIAP (Homo sapiens) (UniProt P98170); assay: XIAP binders, primary screen, biophysical, small-molecule microarray, fluorescence 635 nm (AID 1181); conditions: small-molecule microarray binding, higher = more signal;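 note: score merges 667 nm emission and signal to noise over triplicate slides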
[11] = test system: XIP peptide (Xip251-270) binding; assay: small-molecule binders of XIP peptide, primary screen, biochemical, small-molecule microarray, fluorescence 635/667 nm, 0.1 µg/mL protein (AID 1182); conditions: fluorescent protein binding, 635 nm, higher = more signal, called active from +8 up or from −8 down
XIP peptide (Xip251-270) = assay: small-molecule binders of XIP peptide, primary screen, biochemical, small-molecule microarray, fluorescence 635/667 nm, 0.5 µg/mL protein (AID 1183); conditions: small-molecule microarray binding, fluorescence 635 nm; higher = more signal
[12] = Plasmodium falciparum growth inhibition, primary screen, strain 3D7, DAPI fluorescence, 100 nL (AID 1184);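 note: parasites grown inside human red blood cells in medium with human serum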; conditions: P. falciparum 3D7 growth, 3 d, higher = more signal
[13] = target: Homeobox protein Hox-A13 (Mus musculus) (UniProt Q62424); assay: inhibitors of HoxA13-DNA binding, primary screen, biochemical, fluorescence polarization, labeled oligonucleotide (AID 1185); conditions: 15 min, higher = more signal, called active from +8 up or from −8 down
[14] = inhibitors of hydroxyurea-induced Chk1 phosphorylation, primary screen, imaging, HeLa, phospho-Chk1 antibody, percent positive cells (AID 1186); conditions: hydroxyurea-induced phospho-Chk1 immunofluorescence imaging, higher = more signal
[15] = inhibitors of hydroxyurea-induced Chk1 phosphorylation, primary screen, imaging, HeLa, phospho-Chk1 nuclear intensity (AID 1187); conditions: hydroxyurea-induced phospho-Chk1 immunofluorescence imaging, higher = more signal

Chain of Dihydroorotate dehydrogenase (quinone), mitochondrial (Plasmodium falciparum (isolate 3D7)) (Q08210 whole entry, looked up): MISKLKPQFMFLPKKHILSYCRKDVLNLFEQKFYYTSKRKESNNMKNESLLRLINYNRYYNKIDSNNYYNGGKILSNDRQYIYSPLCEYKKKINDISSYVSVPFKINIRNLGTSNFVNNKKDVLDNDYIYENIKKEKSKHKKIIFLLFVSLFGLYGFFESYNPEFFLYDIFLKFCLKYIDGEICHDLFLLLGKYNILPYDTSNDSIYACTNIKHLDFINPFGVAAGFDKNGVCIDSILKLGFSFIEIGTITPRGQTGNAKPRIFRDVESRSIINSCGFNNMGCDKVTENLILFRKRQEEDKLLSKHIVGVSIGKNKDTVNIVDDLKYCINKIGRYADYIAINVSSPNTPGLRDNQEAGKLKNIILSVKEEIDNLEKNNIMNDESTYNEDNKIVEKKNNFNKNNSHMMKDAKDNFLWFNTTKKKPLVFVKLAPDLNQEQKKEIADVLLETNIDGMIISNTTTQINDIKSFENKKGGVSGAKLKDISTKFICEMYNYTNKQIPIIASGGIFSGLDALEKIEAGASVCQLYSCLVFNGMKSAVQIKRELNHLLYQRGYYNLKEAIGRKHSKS
Chain of Homeobox protein Hox-A13 (Mus musculus) (Q62424 whole entry, looked up): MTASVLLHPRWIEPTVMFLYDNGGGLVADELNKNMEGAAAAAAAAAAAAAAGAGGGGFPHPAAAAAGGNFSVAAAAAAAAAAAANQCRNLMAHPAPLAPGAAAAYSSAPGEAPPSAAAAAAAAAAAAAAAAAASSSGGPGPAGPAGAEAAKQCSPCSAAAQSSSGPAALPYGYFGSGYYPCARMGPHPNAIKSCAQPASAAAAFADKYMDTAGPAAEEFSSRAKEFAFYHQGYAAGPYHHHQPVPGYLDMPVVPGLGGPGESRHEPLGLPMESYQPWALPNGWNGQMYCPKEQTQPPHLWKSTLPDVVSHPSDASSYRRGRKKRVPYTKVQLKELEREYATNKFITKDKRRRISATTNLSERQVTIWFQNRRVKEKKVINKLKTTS
Chain of E3 ubiquitin-protein ligase XIAP (Homo sapiens) (P98170 whole entry, looked up): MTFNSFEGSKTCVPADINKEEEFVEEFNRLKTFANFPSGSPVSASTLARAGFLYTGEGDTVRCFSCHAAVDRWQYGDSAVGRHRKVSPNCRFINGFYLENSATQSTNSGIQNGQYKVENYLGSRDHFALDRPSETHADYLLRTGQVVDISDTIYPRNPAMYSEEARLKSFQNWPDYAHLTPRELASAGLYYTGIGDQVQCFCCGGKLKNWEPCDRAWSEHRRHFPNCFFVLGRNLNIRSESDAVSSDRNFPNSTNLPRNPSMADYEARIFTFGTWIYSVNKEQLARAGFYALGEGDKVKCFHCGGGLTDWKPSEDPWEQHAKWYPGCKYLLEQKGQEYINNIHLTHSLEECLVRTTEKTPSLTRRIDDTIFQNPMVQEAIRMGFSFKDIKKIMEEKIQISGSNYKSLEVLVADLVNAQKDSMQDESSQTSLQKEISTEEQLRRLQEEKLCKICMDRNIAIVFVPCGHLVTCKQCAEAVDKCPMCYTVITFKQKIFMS

SMILES	z-score [1]	z-score [2]	z-score [3]	composite z-score [4]	z-score [5]	z-score [6]	z-score [7]	z-score [8]	z-score [9]	composite z-score [10]	composite z-score [11]	composite z-score (XIP peptide (Xip251-270))	z-score [12]	z-score [13]	z-score [14]	z-score [15]
Cc1ccc(S[C@]2(C(=O)NCC(F)(F)F)CC(=O)N(Cc3cc(C(F)(F)F)cc(C(F)(F)F)c3)[C@@H]2c2ccc(CO)cc2)cc1	-0.686	0.438 (inactive)	-0.266 (inactive)	-13.9 (active)	0.214 (inactive)	-0.145 (inactive)	-0.362 (inactive)	-0.615 (inactive)	-0.445	-0.241	-0.491 (inactive)	0.584	1.2	-1.71 (inactive)	0.0254 (inactive)	0.474 (inactive)
[N-]=[N+]=NCc1ccccc1[C@@H]1OC(c2ccc(OCCCO)cc2)=N[C@]1(CCS(=O)(=O)c1ccccc1)C(=O)O	-0.274	-0.577 (inactive)	-0.906 (inactive)	0.456 (inactive)	-0.0583 (inactive)	0.275 (inactive)	-0.447 (inactive)	0.0549 (inactive)	-1.4	0.0537	0.573 (inactive)	0.964	0.692	-4.86 (inactive)	0.162 (inactive)	0.23 (inactive)
COC(=O)C1=CC(CCCO)=CC(c2cccs2)N(C)C=C1C(=O)OC (stereo not drawn)	-0.86	0.856 (inactive)	-0.482 (inactive)	0.75 (inactive)	0.462 (inactive)	1.13 (inactive)	-0.187 (inactive)	-0.532 (inactive)	0.0222	0.212	0.0334 (inactive)	0.819	-0.389	-7.53 (inactive)	0.176 (inactive)	0.219 (inactive)
O=C1O[C@H](c2ccccc2)[C@H](c2ccccc2)N2[C@H]1[C@@H](C(=O)O)[C@]1(C(=O)Nc3ccc(C#CCCO)cc31)[C@H]2c1ccccc1OCCO	-0.732	-0.498 (inactive)	0.716 (inactive)	-0.408 (inactive)	0.573 (inactive)	0.626 (inactive)	-0.88 (inactive)	-1.22 (inactive)	1.5	0.177	0.154 (inactive)	0.736	-1.08	-6.55 (inactive)	0.55 (inactive)	0.175 (inactive)
NCCCCCNC(=O)[C@@H]1C[C@@H]2C(=O)N[C@@H](CCCCN)C(=O)N2[C@@H]1c1ccc(O)cc1	0.983	1.95 (inactive)	0.116 (inactive)	0.0173 (inactive)	2.49 (inactive)	2.39 (inactive)	-0.0253 (inactive)	-0.14 (inactive)	0.249	0.554	0.439 (inactive)	0.827	-1.56	1.23 (inactive)	-0.484 (inactive)	-0.497 (inactive)
O[C@@H](Cc1ccccc1)[C@@H](/C=C/C1CC1)N(CC#Cc1ccccc1)Cc1ccccc1Br	1.67	0.365 (inactive)	1.14 (inactive)	0.63 (inactive)	-0.59 (inactive)	1.43 (inactive)	-0.419 (inactive)	-0.232 (inactive)	2.14	0.339	-0.112 (inactive)	0.13	-2.81	-0.167 (inactive)	-0.36 (inactive)	-0.214 (inactive)
CC(CO)N1C(=O)[C@]2(C)C3C(=O)OCCC/C=C\[C@H]3OC23C=CCN(c2ccc(Cl)cc2)C(=O)[C@@H]13 (stereo partly drawn)	-0.342	0.317 (inactive)	0.28 (inactive)	-0.924 (inactive)	-0.264 (inactive)	-0.354 (inactive)	0.351 (inactive)	0.779 (inactive)	0.499	0.834	-0.356 (inactive)	0.725	0.416	-3.59 (inactive)	0.0747 (inactive)	0.651 (inactive)
CCOC(=O)C[C@H]1[C@H](OC(=O)c2ccc(C(=O)c3ccccc3)cc2)[C@@H](NC(=O)C2CCCCC2)c2cc(OCCCO)ccc2N1C(=O)c1ccc2ccccc2n1	0.547	-0.108 (inactive)	0.491 (inactive)	-1.63 (inactive)	-0.312 (inactive)	0.86 (inactive)	0.297 (inactive)	0.991 (inactive)	0.0839	-0.0141	-0.482 (inactive)	0.368	-1.69	-0.814 (inactive)	-0.739 (inactive)	-0.573 (inactive)
CC(C)[Si]1(C(C)C)OCc2cc(C3CC3)nc(-c3ccc(Oc4ccccc4)cc3)c21	0.467	1.64 (inactive)	1.03 (inactive)	0.483 (inactive)	0.173 (inactive)	2.12 (inactive)	0.362 (inactive)	0.0518 (inactive)	-0.497	-0.299	-0.495 (inactive)	-0.603	-1.39	-2.85 (inactive)	-0.48 (inactive)	-0.358 (inactive)
Cc1cc(C)c(C(O)C2C=CC3C(=O)N(c4ccccc4)C(=O)C3N2Nc2ccccc2F)c(C)c1 (stereo not drawn)	0.485	2.01 (inactive)	-0.371 (inactive)	1.03 (inactive)	0.971 (inactive)	1.56 (inactive)	-0.47 (inactive)	-0.439 (inactive)	-0.527	0.127	-0.121 (inactive)	0.863	-0.286	-1.39 (inactive)	0.153 (inactive)	-0.0495 (inactive)
Cc1ccc(F)cc1S(=O)(=O)N[C@@H]1CCN(Cc2ccc(Br)cc2)C1	-0.281	-11.9 (active)	0.611 (inactive)	-0.573 (inactive)	-0.73 (inactive)	-0.184 (inactive)	1.13 (inactive)	-0.795 (inactive)	0.264	-0.17	-0.238 (inactive)	-0.192	-0.999	-5.43 (inactive)	0.0663 (inactive)	-0.335 (inactive)
COCCOC(=O)N1C(=O)[C@@]2(c3ccccc31)[C@H](c1ccc(O)cc1)N1[C@H](c3ccccc3)[C@H](c3ccccc3)OC(=O)[C@H]1[C@@H]2C(=O)N1CCN(c2ncccn2)CC1	0.0716	0.353 (inactive)	-0.183 (inactive)	-0.18 (inactive)	2.33 (inactive)	-0.451 (inactive)	-0.838 (inactive)	-0.935 (inactive)	-0.0522	0.147	1.84 (inactive)	0.787	-1.16	-2.14 (inactive)	0.0666 (inactive)	0.651 (inactive)
CCC#CCN(Cc1ccccc1Br)[C@H](/C=C/C1CC1)[C@@H](O)Cc1ccccc1	2.23	-3.06 (inactive)	1.93 (inactive)	-0.769 (inactive)	0.686 (inactive)	-2.7 (inactive)	1.96 (inactive)	0.706 (inactive)	0.329	-0.144	-0.243 (inactive)	0.0059	-3.17	-0.634 (inactive)	-0.887 (inactive)	-0.875 (inactive)
COC(=O)c1c(CC[C@@H](CO)NC(=O)N2CCC[C@H]2Cn2cc(C3(O)CCCCC3)nn2)oc(C(C)=O)c1C(=O)OC	-0.089	-0.212 (inactive)	-0.66 (inactive)	-0.0366 (inactive)	-0.546 (inactive)	-0.37 (inactive)	0.294 (inactive)	-0.0642 (inactive)	-0.302	-0.0448	0.812 (inactive)	0.499	-0.373	-4.77 (inactive)	-0.125 (inactive)	-0.0208 (inactive)
Cc1ccc(S[C@]2(C(=O)NCCN3CCOCC3)CC(=O)N(Cc3ccccc3Cl)[C@@H]2c2ccc(CO)cc2I)cc1	0.466	-3.6 (inactive)	-2.72 (inactive)	-0.576 (inactive)	0.379 (inactive)	-1.66 (inactive)	0.392 (inactive)	0.475 (inactive)	-1.7	-0.259	0.676 (inactive)	0.433	-0.244	-2.18 (inactive)	0.0327 (inactive)	0.421 (inactive)
COC(=O)[C@@]1(Cc2ccc(OC)cc2)[C@H]2c3cc(C(=O)N4CCCC4)n(CCc4c[nH]c5ccc(OC)cc45)c3C[C@H]2CN1C(=O)c1ccccc1	-1.23	1.26 (inactive)	-3.31 (inactive)	-0.112 (inactive)	1.54 (inactive)	0.708 (inactive)	-0.456 (inactive)	-0.0765 (inactive)	-3.35	0.123	0.203 (inactive)	0.0718	-1.71	-2.82 (inactive)	0.513 (inactive)	0.399 (inactive)
[N-]=[N+]=Nc1ccccc1C[C@]1(C(=O)N2CCOCC2)COC(c2ccc(OCCCO)cc2)=N1	1.27	-3.78 (inactive)	0.632 (inactive)	0.265 (inactive)	-0.537 (inactive)	-0.85 (inactive)	1.08 (inactive)	0.906 (inactive)	1.02	0.138	0.373 (inactive)	0.666	-2.03	-6.82 (inactive)	-0.488 (inactive)	-0.338 (inactive)
C=CCNC(=O)[C@@H]1[C@H]2C(=O)O[C@H](c3ccccc3)[C@H](c3ccccc3)N2[C@H](c2ccccc2OCCO)[C@@]12C(=O)Nc1ccc(C#CCCO)cc12	0.282	0.634 (inactive)	0.373 (inactive)	1.22 (inactive)	4.62 (inactive)	1.96 (inactive)	-1.09 (inactive)	-2.17 (inactive)	-0.315	0.0461	0.712 (inactive)	0.596	-2.22	-3.84 (inactive)	-0.38 (inactive)	-0.262 (inactive)
